We go through 20 compounds from PubChem BioAssay.

A short description of assay [1]: antimalarial activity against Dd2 strain (AID 2302;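 active = growth inhibition above 50% at the single 2 µM test dose, taken to imply half-maximal potency below 2 µM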;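 note: 0% = DMSO untreated growth and 100% = chloroquine plus artemisinin killed control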). As to conditions: P. falciparum Dd2 in RBCs, LDH growth readout, 72 h; at 2 µM; stronger effect = higher value.
Assay [2] is described as follows: human hepatoma cell viability loss – ATP luminescence, cytotoxicity control for P. falciparum antimalarial project, primary screen (AID 2303;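 active = inhibition above 50%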;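 note: 0% = DMSO wells and 100% = digitonin-killed cells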). As to conditions: HepG2 viability, 24-48 h, at 10 µM, stronger effect = higher value.
Assay [3] deals with L-lactate dehydrogenase (Plasmodium falciparum (isolate CDC / Honduras)) (UniProt Q27743). Nature of the assay: PfLDH activity inhibition – cell lysate, 3D7 strain, counter-screen for P. falciparum growth inhibition project (AID 2304).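 Note: 0% = vehicle and 100% = reference inhibitor.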 As to conditions: P. falciparum 3D7 crude extract, LDH APAD/NBT absorbance; at 2 µM; stronger effect = higher value. (A counterscreen serves to expose hits that act by an unwanted route or on another target.)
L-lactate dehydrogenase (Plasmodium falciparum (isolate CDC / Honduras)), sequence (Q27743 whole entry, looked up): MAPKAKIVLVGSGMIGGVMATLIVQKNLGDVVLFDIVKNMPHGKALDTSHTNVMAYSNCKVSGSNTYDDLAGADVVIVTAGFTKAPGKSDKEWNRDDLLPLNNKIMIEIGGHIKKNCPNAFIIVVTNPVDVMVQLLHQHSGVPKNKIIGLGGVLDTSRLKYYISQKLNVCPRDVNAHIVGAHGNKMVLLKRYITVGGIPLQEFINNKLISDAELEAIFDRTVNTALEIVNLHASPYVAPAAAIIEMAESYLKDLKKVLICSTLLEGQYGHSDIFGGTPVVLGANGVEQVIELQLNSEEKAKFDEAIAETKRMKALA

Assay [4] in a line: inhibition of 3D7 malaria parasite growth – strain 3D7 (AID 2306).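 Note: 0% = DMSO wells and 100% = chloroquine plus artemisinin control wells.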 As to conditions: P. falciparum 3D7 erythrocytic growth, LDH absorbance, 72 h; at 2 µM; stronger effect = higher value.
Assay [5] has as its target Calcium-dependent protein kinase 1 (Plasmodium falciparum (isolate 3D7)) (UniProt P62344). Nature of the assay: PfCDPK1 kinase inhibitors, biochemical, TCAMS library (AID 1159585; cut-off not given, nearly all actives have IC50 up to about 0.98 µM;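 note: inhibitors leave more ATP so luminescence rises with inhibition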). To be noted: recombinant PfCDPK1, Kinase-Glo ATP depletion luminescence.
Assay [6] has as its target Plasmodium falciparum protein kinase 6 (PK6, PF3D7_1337100) (UniProt Q8IDW1). Nature of the assay: PfPK6 kinase inhibitors, biochemical, TCAMS library (AID 1159586). As to conditions: recombinant PfPK6, Kinase-Glo ATP depletion luminescence.
Assay [7] addresses Protein kinase 7 (PK7), Plasmodium falciparum 3D7 (PF3D7_0213400) (UniProt Q7YTF7). Nature of the assay: inhibition of Plasmodium PK7 catalytic activity – biochemical, TCAMS antimalarial set, Kinase-Glo luminescence (AID 1159587). As to conditions: recombinant PfPK7, Kinase-Glo ATP depletion luminescence.
Assay [8] has as its target Calcium-dependent protein kinase 4 (Plasmodium falciparum (isolate 3D7)) (UniProt Q8IBS5). The assay can be described thus: PfCDPK4 kinase inhibitors, biochemical, TCAMS library (AID 1159588; cut-off not given, nearly all actives have IC50 up to about 0.91 µM). As to conditions: recombinant PfCDPK4, Kinase-Glo ATP depletion luminescence.

Unmarked numbers belong to inactive results. For some of these results: Measured potencies and affinities stand elsewhere. Active and inactive are the calls of the source. Unless noted, the rule behind the calls is not given here.

Calcium-dependent protein kinase 4 (Plasmodium falciparum (isolate 3D7)), sequence (Q8IBS5 whole entry, looked up): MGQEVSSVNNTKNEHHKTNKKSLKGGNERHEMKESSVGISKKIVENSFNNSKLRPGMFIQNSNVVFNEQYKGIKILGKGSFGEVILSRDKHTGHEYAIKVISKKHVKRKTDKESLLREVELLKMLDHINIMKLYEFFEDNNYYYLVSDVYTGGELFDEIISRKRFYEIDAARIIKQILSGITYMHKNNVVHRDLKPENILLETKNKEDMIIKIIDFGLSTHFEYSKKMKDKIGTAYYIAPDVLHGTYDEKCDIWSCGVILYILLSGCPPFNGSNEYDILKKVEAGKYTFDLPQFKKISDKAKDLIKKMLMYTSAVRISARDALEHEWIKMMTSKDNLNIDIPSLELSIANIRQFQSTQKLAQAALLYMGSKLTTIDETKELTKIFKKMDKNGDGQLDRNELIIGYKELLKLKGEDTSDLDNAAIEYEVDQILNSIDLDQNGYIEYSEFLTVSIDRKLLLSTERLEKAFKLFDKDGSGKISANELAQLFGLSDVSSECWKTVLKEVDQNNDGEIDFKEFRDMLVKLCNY
Plasmodium falciparum protein kinase 6 (PK6, PF3D7_1337100), sequence (Q8IDW1 1-305): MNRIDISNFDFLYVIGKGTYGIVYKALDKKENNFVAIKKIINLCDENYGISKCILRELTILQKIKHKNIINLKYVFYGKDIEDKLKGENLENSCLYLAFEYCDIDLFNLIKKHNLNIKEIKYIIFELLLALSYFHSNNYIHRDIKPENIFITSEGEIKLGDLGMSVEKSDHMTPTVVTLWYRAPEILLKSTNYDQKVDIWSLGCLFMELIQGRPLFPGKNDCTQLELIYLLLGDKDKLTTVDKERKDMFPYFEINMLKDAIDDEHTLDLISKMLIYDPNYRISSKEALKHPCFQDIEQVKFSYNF
Protein kinase 7 (PK7), Plasmodium falciparum 3D7 (PF3D7_0213400), sequence (Q7YTF7 1-343): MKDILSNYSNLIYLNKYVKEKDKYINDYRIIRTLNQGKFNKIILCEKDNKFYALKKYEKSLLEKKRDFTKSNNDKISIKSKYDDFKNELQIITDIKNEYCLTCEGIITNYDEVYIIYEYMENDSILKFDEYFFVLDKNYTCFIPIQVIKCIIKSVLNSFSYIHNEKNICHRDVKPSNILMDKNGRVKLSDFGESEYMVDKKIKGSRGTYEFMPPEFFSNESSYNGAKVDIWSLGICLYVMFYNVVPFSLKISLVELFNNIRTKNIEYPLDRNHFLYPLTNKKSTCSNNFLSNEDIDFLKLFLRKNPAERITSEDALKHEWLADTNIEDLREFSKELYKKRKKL
Calcium-dependent protein kinase 1 (Plasmodium falciparum (isolate 3D7)), sequence (P62344 whole entry, looked up): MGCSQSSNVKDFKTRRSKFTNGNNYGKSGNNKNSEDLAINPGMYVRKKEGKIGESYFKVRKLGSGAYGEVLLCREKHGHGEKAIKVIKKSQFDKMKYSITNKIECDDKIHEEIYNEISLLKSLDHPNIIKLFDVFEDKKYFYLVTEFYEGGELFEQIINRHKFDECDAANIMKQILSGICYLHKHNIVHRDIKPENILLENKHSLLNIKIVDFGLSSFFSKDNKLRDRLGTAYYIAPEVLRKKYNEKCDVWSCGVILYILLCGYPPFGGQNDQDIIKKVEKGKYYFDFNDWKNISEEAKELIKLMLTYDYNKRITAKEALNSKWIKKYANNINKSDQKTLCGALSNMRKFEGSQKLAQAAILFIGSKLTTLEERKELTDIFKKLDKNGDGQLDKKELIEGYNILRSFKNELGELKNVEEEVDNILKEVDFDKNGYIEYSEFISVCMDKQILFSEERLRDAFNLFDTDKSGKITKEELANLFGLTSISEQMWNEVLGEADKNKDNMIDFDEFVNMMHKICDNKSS

As usually defined, the inhibition is the drop in the measured response relative to a control, in per cent. As for `N#Cc1ccc(N2CCN(Cc3ccc(-c4ccc(-c5nc6ccccc6[nH]5)s4)cc3)CC2)nc1`, the growth inhibition in assay [1] was 63% (active); in assay [4], 99% (active). For the same compound, the inhibition in assay [2] was 17%; in assay [3], 2%. The result in assay [5], in assay [6], in assay [7] and in assay [8] was inactive.

Consider `CC(C)C[C@H](NC(=O)c1ccc(F)cc1)C(=O)N[C@H](/C=N/NC(=O)c1ccccc1)CCc1ccccc1`, for which the growth inhibition in assay [1] is 61% (active); in assay [4], 92% (active). Also, the figures for the inhibition in assay [2] and in assay [3] were 1% and -2%, respectively. The result in assay [5], in assay [6], in assay [7] and in assay [8] was inactive.

For `Cc1cc(-c2nc3ccc(C(=O)NCc4ccccc4)cc3n2C2CCN(C(=O)c3ccc(-c4ccccc4)cc3)CC2)ccn1`, the growth inhibition in assay [1] was 97% (active); in assay [4] it was 95% (active). Also, the inhibition in assay [2] was 36%; in assay [3], 1%. Further, the result in assay [5], in assay [6], in assay [7] and in assay [8] was inactive.

In the case of `CC(CN(C)C)C(=O)Nc1cccc(-c2ccc(-c3nc4ccccc4[nH]3)s2)c1` (stereo not given), the growth inhibition in assay [1] is 47%; in assay [4], 100% (active). Moreover, the inhibition in assay [2] is 13%; in assay [3] it was 7%. Further, the outcome in assay [5], in assay [6], in assay [7] and in assay [8] was inactive.

Take `COc1ccc(-c2cccc(NC(=O)c3cccc(C#N)c3)c2)cc1CN1CCCN(C)CC1`: the figures for the growth inhibition in assay [1] and in assay [4] were 99% (active) and 101% (active), respectively. Also, the inhibition in assay [2] was 22%; in assay [3], -4%. The result in assay [5], in assay [6], in assay [7] and in assay [8] was inactive.

As to `CCOC(=O)CCCc1cc(NC2CCN(C)CC2)nc(Nc2ccc(C)cc2)n1`, the growth inhibition in assay [1] is 12%; in assay [4], 90% (active). Further, the inhibition is 35% in assay [2] and -2% in assay [3]. The result in assay [5], in assay [6], in assay [7] and in assay [8] was inactive.

Regarding `Clc1ccc(Cc2nc3ccccc3[nH]2)cc1Cl`, the growth inhibition is 2% in assay [1] and 98% (active) in assay [4]. The inhibition in assay [2] was 5%; in assay [3], 0%. For the same compound, the result in assay [5], in assay [6], in assay [7] and in assay [8] was inactive.

As for `O=C(O[C@H]1CN[C@H](C#Cc2cc3c(Nc4ccc(OCc5cccc(F)c5)c(Cl)c4)ncnc3s2)C1)N1CCCC1`, the growth inhibition was 67% (active) in assay [1] and 99% (active) in assay [4]. Also, the inhibition in assay [2] was 11%; in assay [3], -7%. Moreover, the outcome in assay [5], in assay [6], in assay [7] and in assay [8] was inactive.

Regarding `FC(F)(F)c1cccc(Nc2nc(-c3ccccc3)nc3ncccc23)c1`, the growth inhibition in assay [1] and in assay [4] was 97% (active) each time. Also, the inhibition in assay [2] is 17%; in assay [3], -1%. For the same compound, the outcome in assay [5], in assay [6], in assay [7] and in assay [8] was inactive.

On to `O=C(Nc1cccc(OC2CCN(Cc3ccccc3)CC2)c1)Nc1cccc([N+](=O)[O-])c1`, for which the growth inhibition in assay [1] is 48%; in assay [4] it was 101% (active). In addition, the figures for the inhibition in assay [2] and in assay [3] were 10% and 0%, respectively. The outcome in assay [5], in assay [6], in assay [7] and in assay [8] was inactive.

For the compound `Cc1cc(N[C@@H](CC(C)C)C(=O)NCCc2ccccc2)nc(NCCc2cccs2)n1`, the figures for the growth inhibition in assay [1] and in assay [4] were 16% and 89% (active), respectively. The figures for the inhibition in assay [2] and in assay [3] were 0% and -3%, respectively. Moreover, the result in assay [5], in assay [6], in assay [7] and in assay [8] was inactive.

On to `O=C(Nc1cccc(C(F)(F)F)c1)c1cccc(S(=O)(=O)NCC2CCCN2CC2CCCCC2)c1` (stereo not given), for which the growth inhibition was 2% in assay [1] and 97% (active) in assay [4]. In addition, the inhibition in assay [2] is 6%; in assay [3], 0%. The result in assay [5], in assay [6], in assay [7] and in assay [8] was inactive.

In the case of `O=C(Nc1ccc(OC2CCN(Cc3ccccc3)C2)c(Cl)c1)c1ccsc1` (stereo not given), the growth inhibition in assay [1] is 75% (active); in assay [4], 93% (active). Besides, the inhibition was 12% in assay [2] and 1% in assay [3]. Further, the outcome in assay [5], in assay [6], in assay [7] and in assay [8] was inactive.

Consider `COc1ccc2nccc([C@@H](O)CN3CCC(NCc4cc5cccc(O)c5[nH]4)CC3)c2c1`, for which the growth inhibition in assay [1] is 35%; in assay [4], 101% (active). Further, the inhibition in assay [2] is -10%; in assay [3], -6%. In addition, the result in assay [5], in assay [6], in assay [7] and in assay [8] was inactive.

Consider `COc1cc2nc(C)nc(Nc3ccc(Oc4ccccc4)cc3)c2cc1OC`, for which the results for the growth inhibition in assay [1] and in assay [4] were 72% (active) and 101% (active), respectively. Also, the inhibition is -8% in assay [2] and 6% in assay [3]. Moreover, the result in assay [5], in assay [6], in assay [7] and in assay [8] was inactive.

Take `Cc1cc2ncn(-c3ccnc(N4CCN(CCCN5CCCC5)CC4)n3)c2cc1C`: the growth inhibition was 49% in assay [1] and 100% (active) in assay [4]. Moreover, the inhibition in assay [2] is 24%; in assay [3], -4%. Moreover, the outcome in assay [5], in assay [6], in assay [7] and in assay [8] was inactive.

Consider `COc1cccc2c(NCc3ccccc3)nc(NCCCN3CCCCC3C)nc12` (stereo not given), for which the growth inhibition in assay [1] was 2%; in assay [4], 90% (active). Also, the inhibition in assay [2] was 20%; in assay [3], 2%. The result in assay [5], in assay [6], in assay [7] and in assay [8] was inactive.

`CC(C)NCc1cc(Nc2ccnc3cc(Cl)ccc23)ccc1O`: the results for the growth inhibition in assay [1] and in assay [4] were 100% (active) and 102% (active), respectively. The inhibition in assay [2] was 27%; in assay [3], 6%. Also, the outcome in assay [5], in assay [6], in assay [7] and in assay [8] was inactive.

Consider `CC(NC(=O)NC1CCC(CCN2CCCc3ccccc32)CC1)c1cccc2ccccc12` (stereo not given), for which the growth inhibition in assay [1] was 83% (active); in assay [4] it was 90% (active). Further, the inhibition in assay [2] is -4%; in assay [3], -1%. The result in assay [5], in assay [6], in assay [7] and in assay [8] was inactive.

In the case of `O=C1COc2ccc(S(=O)(=O)N3CCC[C@@H]3CCN3CCC(c4c[nH]c5cnccc45)CC3)cc2N1`, the growth inhibition in assay [1] is 6%; in assay [4], 101% (active). Besides, the inhibition in assay [2] was -8%; in assay [3], 1%. The outcome in assay [5], in assay [6], in assay [7] and in assay [8] was inactive.
